About 83,000 compounds went through this panel and 20% of them were active in at least one assay; those are over-represented in the sample as a whole.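 Assay: single dose, 48 h. Readout: percent growth (0 = no net growth; negative = cell death). Active: <10.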 Values without a mark were called inactive. The source made the active and inactive calls.

The subject of the test is NCI-H322M lung. As to the kind of experiment: NCI-60 one-dose screen, 48 h (100 = growth as untreated, 0 = no growth, -100 = all killed). Conditions: 10 µM unless noted. As to the method: Growth inhibition of the NCI-H322M human Non-Small Cell Lung tumor cell line is measured as a screen for anti-cancer activity. Cells are grown in 96 well plates and exposed to the test compound for 48 hours. Compounds are tested at a single concentration, which is 10^-5 M for most compounds. The reported endpoint is percent growth (GI% or GIPRCNT), where numbers from 0 - 100% represent growth inhibition, and numbers from -100% - 0 represent cell death. For example, a value of 40 represents 60% growth inhibition. A value of 0 means no net growth occurred over the course of the experiment. A value of -40 indicates 40% of cells at the beginning of the experiment died by the end of the experiment. A value of -100 means all cells are dead at the end of the experiment.
NCI-60 Human Tumor Cell Lines Screen was performed using the standard one-dose NCI protocol, which is described in more detail at https://dtp.cancer.gov/discovery_development/nci-60/default.htm.
Compounds with GIPRCNT values below 10 were considered active. Activity score was based on GIPRCNT using the following formula: […]
Score is 0 for GIPRCNT values of 100 or above, 50 for GIPRCNT values of 0, and 100 for GIPRCNT values of -100.
Regarding `Cn1cc(-c2cc(N)n3nc(-c4cn(C)c5ccc(Cl)cc45)cc3n2)c2ccccc21`, the growth is 103%.

Turning to `C#CCOc1ccc(/C=N/Nc2nc(-c3ccc(Cl)cc3)cs2)cc1OC`, the growth was 89.3%.

For `COc1ccc2cc([C@H](C)C(=O)N/N=C/c3ccc(Br)cc3)ccc2c1`, the growth was 98.2%.

For the compound `CSc1ccccc1NC(=O)c1ccc2nnn(/C(C#N)=C/c3ccccn3)c2c1`, the growth was 40.5%.

Take `O=C(N1c2ccccc2Sc2ccccc21)n1ccc2cccnc21`: the growth is 74.7%.

For the compound `COc1ccc(-c2nc3cc(C)ccc3n2CC(=O)N=Nc2c(O)[nH]c3ccc(Br)cc23)cc1`, the growth was 14.2%.

As for `CN1CCN(c2ccc3c(c2)nc(NNC(=O)c2cnccn2)c2cccn23)CC1`, the growth is 27.7%.

In the case of `Cc1ccc(NCC(=O)Cn2cc(COc3ccc(C=Nc4cnc5ccccc5c4)cc3)nn2)cc1`, the growth is 103%.

Consider `COc1ccc(C(=O)/C=C/c2cccnc2)cc1S(N)(=O)=O`, for which the growth is 52%.

For `Cc1ccc(S(=O)(=O)c2nc(S(=O)(=O)c3ccc(C)cc3)c(N3CCC(O)CC3)s2)cc1`, the growth was 77.3%.

With `NS(=O)(=O)c1ccc(N=Nc2c(O)n(CC(=O)Nc3ccccc3)c3ccccc23)cc1`, the growth is 52%.

For `Nc1cc2ccccc2c(=O)n1NC(=O)c1ccc(I)cc1`, the growth is 98.6%.

In the case of `N#Cc1cnn(C(=O)c2ccccc2Br)c1NC(=O)c1ccc(Br)cc1Cl`, the growth was 100%.

For the compound `O=C(CSc1nc2ccccc2c(=O)[nH]1)NCCN1CCCCC1`, the growth is 94.8%.

Turning to `Cc1cc2nc3c4ccccc4n(CC4=NCCN4)c3nc2cc1C`, the growth is 22.3%.

For `CC(C)c1sc(NC(=O)c2cc(NC(=O)c3cc(NC(=O)c4nccn4C)cn3C)cn2C)nc1C(=O)NCCCN(C)C`, the growth was 95.6%.

Regarding `CC1(C)CC[C@]2(C(=O)O)CC[C@]3(C)C(=CCC4[C@@]5(C)C[C@@H](O)[C@@H]6OC(c7ccc(F)cc7)OC[C@@]6(C)C5CC[C@]43C)C2C1` (stereo not given in full), the growth was 29%.

With `Cn1cc(-c2cc3nc(-c4cn(C)c5ncccc45)cc(N)n3n2)c2cc(Cl)ccc21`, the growth is -19.8% (active).

As to `COc1ccc(C(=O)Nc2n[nH]c(Nc3ccccc3)c2C#N)cc1`, the growth is 106%.

In the case of `Cc1ccc(C(=O)NN2C(=O)/C(=C/C=C/c3ccc([N+](=O)[O-])o3)SC2=S)cc1`, the growth was -76.9% (active).

Turning to `O=C(c1ccccc1)c1ccc2nc(-c3ccc(F)cc3)[nH]c2c1`, the growth was 97.2%.

In the case of `COc1ccc(-c2nc3cc(C)ccc3n2CC(=O)N=Nc2c(O)[nH]c3ccccc23)cc1`, the growth was 33.1%.

For `C=C1CCC2C3(C)COC(c4ccccc4)OC3CCC2(C)C1CC(Sc1ccccc1)C1=CCOC1=O` (stereo not given), the growth is 80.5%.

On to `COc1ccc(C(SCCNCc2cc(N(C)C)ccn2)(c2ccccc2)c2ccccc2)cc1`, for which the growth is 27.5%.

Consider `NS(=O)(=O)c1ccc(-n2cc(-c3cccc(NC(=O)c4cc(Cl)cc(Cl)c4)c3)nn2)cc1`, for which the growth is 68.8%.

On to `CC(C)CSc1nc(NCCc2c[nH]c3ccccc23)c(C#N)c(-c2ccccc2)n1`, for which the growth is 80.7%.

In the case of `Clc1cccc(Cl)c1/C=C/c1cc(/C=C/c2ccc(Br)cc2)c2ccccc2n1`, the growth is 89.7%.

Regarding `COc1cc(-c2ccc(/C=N/NC(=O)c3[nH]c4ccc(Br)cc4c3-c3ccccc3)s2)cc(OC)c1OC`, the growth was 90.2%.

Take `COc1cc(OC)c2c3nc4cc(C)c(C)cc4nc3n(CCN(C)C)c2c1`: the growth was 73.3%.

`Cc1ccc(C2CC(c3ccc(S(=O)(=O)NCCNc4nc(Nc5ccc(F)cc5)nc(N(C)C)n4)cc3)=Nc3c(N)nc(N)nc3N2)cc1` (stereo not given): the growth was 70.2%.

Consider `COc1cccc(-c2c(C#N)c(-c3ccc(Cl)cc3)nc3n[nH]c(-c4ccc(Cl)cc4)c23)c1`, for which the growth is 82.8%.

Consider `CC1(C)CC[C@]2(C(=O)Nc3ccc(Br)cc3)CC[C@]3(C)C(=CCC4[C@@]5(C)C[C@@H](O)[C@H](O)[C@@](C)(CO)C5CC[C@]43C)C2C1` (stereo not given in full), for which the growth is 54.5%.

`O=C1c2c(c3c4cc(F)ccc4oc3c3[nH]c4ccc(Br)cc4c23)C(=O)N1O`: the growth was 79.4%.

Regarding `CCOc1ccc(-c2c(C#N)c(-c3ccc(Cl)cc3)nc3n[nH]c(-c4ccc(Cl)cc4)c23)cc1OC`, the growth is 77.1%.

`COc1c(F)ccc(C(=O)Nc2ccc3nc(NC(=O)C4CCCN(S(=O)(=O)c5ccc(Br)s5)C4)sc3c2)c1F` (stereo not given): the growth is 97.9%.

On to `CCCSc1nc(NCCc2c[nH]c3ccccc23)c(C#N)c(-c2ccc(F)cc2)n1`, for which the growth is 82.9%.

Take `Cc1ccc2c(N)c(C(=O)Nc3ccc(-c4ccccc4)cc3)sc2n1`: the growth is 73.8%.

As to `C=C1CC[C@@H]2[C@]3(C)COC(c4cn[nH]c4-c4ccc(C)cc4)O[C@@H]3CC[C@@]2(C)[C@@H]1C/C=C1/C(=O)OCC1O` (stereo not given in full), the growth was 79.9%.

As for `Cc1cccc(NC(=O)[C@]23CCC(C)(C)CC2C2=CCC4[C@@]5(C)C[C@@H](O)[C@H](O)[C@@](C)(CO)C5CC[C@@]4(C)[C@]2(C)CC3)c1` (stereo not given in full), the growth was 51.6%.

Regarding `CC1=C(C(=O)OCc2ccccc2)C(c2ccc(-n3cncn3)cc2)n2c(nc3ccccc32)N1` (stereo not given), the growth is 83.5%.

The values above are taken from PubChem BioAssay (NCI).
